{"source": "paper PMC5540273", "about": "(PLoS ONE, 2017);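 note: KINOMEscan kinase panel screen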", "data": [{"tested_on": "RIOK1", "conditions": "concentration: 1 μM, replicates: in singlicate; n = 1", "units": {"%Inh": "%"}, "values": [{"smiles": "COc1ccc(Nc2nccc(NCCNC(=O)Nc3cc(C)ccc3C)n2)cc1", "note": "[GSK1379899]", "%Inh": 35}, {"smiles": "Cn1cnc2c(N)ncnc21", "note": "[SKF-97623]", "%Inh": 0}, {"smiles": "Fc1ccc(-c2nc[nH]c2-c2ccncc2)cc1", "note": "[SB-217360]", "%Inh": 0}, {"smiles": "CNc1nc(-c2ccc3c(N)n[nH]c3c2)cc(N2C[C@@H](C(=O)Nc3ccccc3)CC[C@H]2C)n1", "note": "[GSK2298859]", "%Inh": 57}, {"smiles": "Nc1ncnc2occ(-c3ccc4c(c3)CCN4C(=O)Cc3cc(F)ccc3F)c12", "note": "[GSK2645446]", "%Inh": 37}, {"smiles": "COc1ccc2cc(-c3nc(-c4ccccc4C(C)C)[nH]c3-c3ccncc3)ccc2c1", "note": "[SB-660566]", "%Inh": 34}, {"smiles": "COc1cc2ncnc(Nc3cccc(Br)c3)c2cc1OC.Cl", "note": "[GI230329]", "%Inh": 29}, {"smiles": "CC(=O)c1cccc(NC(=O)NC2CCN(c3ccnc(Nc4ccc(F)cc4)n3)C2)c1", "note": "(centres unmarked) [GSK1379710]", "%Inh": 31}, {"smiles": "Cc1c(Cn2c3ccccc3n3c(=O)cc(N4CCOCC4)nc23)cccc1C(F)(F)F", "note": "[GSK2306394]", "%Inh": 35}, {"smiles": "CCc1ccc(-c2ccc3c(c2)-c2n[nH]cc2S(=O)(=O)N3C)cc1", "%Inh": 48}, {"smiles": "COc1ccc(-c2coc3ccc(-c4nnc(C)o4)cc23)cc1", "%Inh": 0}, {"smiles": "COc1cccc(CNC(=O)NC2CCN(c3ccnc(Nc4ccc(F)cc4)n3)C2)c1", "note": "(centres unmarked) [GSK1379723]", "%Inh": 30}, {"smiles": "COC(=O)C(Cc1ccccc1)NC(=O)NC1CCN(c2ccnc(Nc3ccc(F)cc3)n2)C1", "note": "(centres unmarked) [GSK1379714]", "%Inh": 24}, {"smiles": "COc1ccc(Nc2nccc(N3CCC(NC(=O)C(C)c4ccc(Cl)cc4)C3)n2)cc1", "note": "(centres unmarked) [GSK1379735]", "%Inh": 27}, {"smiles": "Cc1ccccc1Cn1ccn2c(=O)cc(N3CCOCC3)nc12", "note": "[GSK2269905]", "%Inh": 0}, {"smiles": "NS(=O)(=O)c1cccc(N/C=C2\\C(=O)Nc3ccc(S(=O)(=O)Cc4c(Cl)cccc4Cl)cc32)c1", "note": "[GSK398099]", "%Inh": 19}, {"smiles": "O=c1cc(N2CCOCC2)nc2n(Cc3ccccc3F)ccn12", "note": "[GSK2297428]", "%Inh": 38}, {"smiles": "CC[C@@H]1CO[C@H](C(=O)Nc2ccccc2)CN1c1cc(-c2ccc3c(N)n[nH]c3c2)nc(NC)n1", "note": "[GSK2376236]", "%Inh": 48}, {"smiles": "CNc1nc(-c2ccc3c(N)n[nH]c3c2)cc(N2C[C@@H](C(=O)NC3CCCCC3)OC[C@H]2C)n1", "note": "[GSK2375584]", "%Inh": 40}, {"smiles": "O=c1cc(N2CCOCC2)nc2n(Cc3cccc(Cl)c3Cl)c3ccccc3n12", "note": "[GSK2299009]", "%Inh": 42}, {"smiles": "c1ccc(-c2ccnc3[nH]ccc23)cc1", "note": "[SB-693578]", "%Inh": 14}, {"smiles": "Cn1cncc1C(=O)NC1CCN(c2ccnc(Nc3ccc(F)cc3)n2)C1", "note": "(centres unmarked) [GSK1379717]", "%Inh": 24}, {"smiles": "COc1ccc(Nc2nccc(N3CCC(NC(=O)c4cc5ccccc5s4)C3)n2)cc1", "note": "(centres unmarked) [GSK1379738]", "%Inh": 24}, {"smiles": "COc1ccc(CSc2nnc(-c3ccc4ncsc4c3)o2)cc1C(F)(F)F", "%Inh": 10}, {"smiles": "COC(=O)C(NC(=O)NC1CCN(c2ccnc(Nc3ccc(F)cc3)n2)C1)c1ccccc1", "note": "(centres unmarked) [GSK1379712]", "%Inh": 13}, {"smiles": "CS(=O)(=O)Cc1ccc(Nc2nccc(-c3c(-c4cccc(NC(=O)C5CCCCC5)c4)nn4ncccc34)n2)cc1", "note": "[GSK350559]", "%Inh": 28}, {"smiles": "Cc1ccc(-c2nc(Nc3ccncc3)c3ccccc3n2)s1", "note": "[GSK189015]", "%Inh": 45}, {"smiles": "Cc1ccc(NC(=O)Nc2ccc(Cl)c(C(F)(F)F)c2)cc1-c1ccc(C(=O)Nc2ccncc2)cc1", "note": "[GSK1398470]", "%Inh": 30}, {"smiles": "CC(C)c1cc(-c2ccc3c(N)n[nH]c3c2)nc(N)n1", "note": "[GSK2250882]", "%Inh": 86}, {"smiles": "Cc1nccc(-c2c(-c3ccc(F)cc3)ncn2CCCN2CCOCC2)n1.Cl", "note": "[SB-282975]", "%Inh": 29}, {"smiles": "FC(F)(F)c1ccccc1-c1cc(-c2c[nH]nc2-c2ccccn2)ccn1", "note": "[GW679396]", "%Inh": 13}, {"smiles": "Cc1ccc(NC(=O)Nc2ccccc2)cc1-c1ccc(C(=O)Nc2ccncc2)cc1", "note": "[GSK1398471]", "%Inh": 35}, {"smiles": "Cn1cncc1-c1cc2c(Nc3ccc(OCc4ccccc4)cc3)ncnc2cn1", "note": "[GW281179]", "%Inh": 27}, {"smiles": "Nc1nccc(-c2c(-c3ccc(F)cc3)ncn2C2CCN(Cc3ccccc3)CC2)n1", "note": "[SB-219980]", "%Inh": 0}, {"smiles": "Cc1c(Cn2c(C)c(C)n3c(=O)cc(N4CCOCC4)nc23)cccc1C(F)(F)F", "note": "[GSK2328680]", "%Inh": 11}, {"smiles": "COc1ccc(Nc2nccc(-c3ccc(NC(=O)c4cc5cc(F)ccc5[nH]4)cc3)n2)cc1", "note": "[GSK1229496]", "%Inh": 40}, {"smiles": "Fc1ccc(-c2nc3n(c2-c2ccncc2)CCS3)cc1", "note": "[GI98581]", "%Inh": 29}]}, {"tested_on": "RIOK2", "conditions": "concentration: 1 μM, replicates: in singlicate; n = 1", "units": {"%Inh": "%"}, "values": [{"smiles": "COc1ccc(Nc2nccc(NCCNC(=O)Nc3cc(C)ccc3C)n2)cc1", "note": "[GSK1379899]", "%Inh": 0}, {"smiles": "Cn1cnc2c(N)ncnc21", "note": "[SKF-97623]", "%Inh": 0}, {"smiles": "Fc1ccc(-c2nc[nH]c2-c2ccncc2)cc1", "note": "[SB-217360]", "%Inh": 0}, {"smiles": "CNc1nc(-c2ccc3c(N)n[nH]c3c2)cc(N2C[C@@H](C(=O)Nc3ccccc3)CC[C@H]2C)n1", "note": "[GSK2298859]", "%Inh": 0}, {"smiles": "Nc1ncnc2occ(-c3ccc4c(c3)CCN4C(=O)Cc3cc(F)ccc3F)c12", "note": "[GSK2645446]", "%Inh": 0}, {"smiles": "COc1ccc2cc(-c3nc(-c4ccccc4C(C)C)[nH]c3-c3ccncc3)ccc2c1", "note": "[SB-660566]", "%Inh": 0}, {"smiles": "COc1cc2ncnc(Nc3cccc(Br)c3)c2cc1OC.Cl", "note": "[GI230329]", "%Inh": 0}, {"smiles": "CC(=O)c1cccc(NC(=O)NC2CCN(c3ccnc(Nc4ccc(F)cc4)n3)C2)c1", "note": "(centres unmarked) [GSK1379710]", "%Inh": 0}, {"smiles": "Cc1c(Cn2c3ccccc3n3c(=O)cc(N4CCOCC4)nc23)cccc1C(F)(F)F", "note": "[GSK2306394]", "%Inh": 12}, {"smiles": "CCc1ccc(-c2ccc3c(c2)-c2n[nH]cc2S(=O)(=O)N3C)cc1", "%Inh": 0}, {"smiles": "COc1ccc(-c2coc3ccc(-c4nnc(C)o4)cc23)cc1", "%Inh": 15}, {"smiles": "COc1cccc(CNC(=O)NC2CCN(c3ccnc(Nc4ccc(F)cc4)n3)C2)c1", "note": "(centres unmarked) [GSK1379723]", "%Inh": 0}, {"smiles": "COC(=O)C(Cc1ccccc1)NC(=O)NC1CCN(c2ccnc(Nc3ccc(F)cc3)n2)C1", "note": "(centres unmarked) [GSK1379714]", "%Inh": 0}, {"smiles": "COc1ccc(Nc2nccc(N3CCC(NC(=O)C(C)c4ccc(Cl)cc4)C3)n2)cc1", "note": "(centres unmarked) [GSK1379735]", "%Inh": 6}, {"smiles": "Cc1ccccc1Cn1ccn2c(=O)cc(N3CCOCC3)nc12", "note": "[GSK2269905]", "%Inh": 0}, {"smiles": "NS(=O)(=O)c1cccc(N/C=C2\\C(=O)Nc3ccc(S(=O)(=O)Cc4c(Cl)cccc4Cl)cc32)c1", "note": "[GSK398099]", "%Inh": 0}, {"smiles": "O=c1cc(N2CCOCC2)nc2n(Cc3ccccc3F)ccn12", "note": "[GSK2297428]", "%Inh": 42}, {"smiles": "CC[C@@H]1CO[C@H](C(=O)Nc2ccccc2)CN1c1cc(-c2ccc3c(N)n[nH]c3c2)nc(NC)n1", "note": "[GSK2376236]", "%Inh": 4}, {"smiles": "CNc1nc(-c2ccc3c(N)n[nH]c3c2)cc(N2C[C@@H](C(=O)NC3CCCCC3)OC[C@H]2C)n1", "note": "[GSK2375584]", "%Inh": 1}, {"smiles": "O=c1cc(N2CCOCC2)nc2n(Cc3cccc(Cl)c3Cl)c3ccccc3n12", "note": "[GSK2299009]", "%Inh": 17}, {"smiles": "c1ccc(-c2ccnc3[nH]ccc23)cc1", "note": "[SB-693578]", "%Inh": 27}, {"smiles": "Cn1cncc1C(=O)NC1CCN(c2ccnc(Nc3ccc(F)cc3)n2)C1", "note": "(centres unmarked) [GSK1379717]", "%Inh": 0}, {"smiles": "COc1ccc(Nc2nccc(N3CCC(NC(=O)c4cc5ccccc5s4)C3)n2)cc1", "note": "(centres unmarked) [GSK1379738]", "%Inh": 0}, {"smiles": "COc1ccc(CSc2nnc(-c3ccc4ncsc4c3)o2)cc1C(F)(F)F", "%Inh": 13}, {"smiles": "COC(=O)C(NC(=O)NC1CCN(c2ccnc(Nc3ccc(F)cc3)n2)C1)c1ccccc1", "note": "(centres unmarked) [GSK1379712]", "%Inh": 0}, {"smiles": "CS(=O)(=O)Cc1ccc(Nc2nccc(-c3c(-c4cccc(NC(=O)C5CCCCC5)c4)nn4ncccc34)n2)cc1", "note": "[GSK350559]", "%Inh": 0}, {"smiles": "Cc1ccc(-c2nc(Nc3ccncc3)c3ccccc3n2)s1", "note": "[GSK189015]", "%Inh": 26}, {"smiles": "Cc1ccc(NC(=O)Nc2ccc(Cl)c(C(F)(F)F)c2)cc1-c1ccc(C(=O)Nc2ccncc2)cc1", "note": "[GSK1398470]", "%Inh": 12}, {"smiles": "CC(C)c1cc(-c2ccc3c(N)n[nH]c3c2)nc(N)n1", "note": "[GSK2250882]", "%Inh": 14}, {"smiles": "Cc1nccc(-c2c(-c3ccc(F)cc3)ncn2CCCN2CCOCC2)n1.Cl", "note": "[SB-282975]", "%Inh": 14}, {"smiles": "FC(F)(F)c1ccccc1-c1cc(-c2c[nH]nc2-c2ccccn2)ccn1", "note": "[GW679396]", "%Inh": 0}, {"smiles": "Cc1ccc(NC(=O)Nc2ccccc2)cc1-c1ccc(C(=O)Nc2ccncc2)cc1", "note": "[GSK1398471]", "%Inh": 0}, {"smiles": "Cn1cncc1-c1cc2c(Nc3ccc(OCc4ccccc4)cc3)ncnc2cn1", "note": "[GW281179]", "%Inh": 11}, {"smiles": "Nc1nccc(-c2c(-c3ccc(F)cc3)ncn2C2CCN(Cc3ccccc3)CC2)n1", "note": "[SB-219980]", "%Inh": 1}, {"smiles": "Cc1c(Cn2c(C)c(C)n3c(=O)cc(N4CCOCC4)nc23)cccc1C(F)(F)F", "note": "[GSK2328680]", "%Inh": 11}, {"smiles": "COc1ccc(Nc2nccc(-c3ccc(NC(=O)c4cc5cc(F)ccc5[nH]4)cc3)n2)cc1", "note": "[GSK1229496]", "%Inh": 0}, {"smiles": "Fc1ccc(-c2nc3n(c2-c2ccncc2)CCS3)cc1", "note": "[GI98581]", "%Inh": 0}]}]}
